Values joined by “and” are separate entries in the source; they are usually repeats but may differ in a detail not shown here. Equal values may be shown once. A structure can be active in one record and inactive in another. Active and inactive are the calls of the source. Rule for the calls: active = hit-call score of the fitted dose curve at least 0.9, where 1 is the maximum; inactive = score below 0.9.
How the values were obtained:
[1] = read-out: Thrombomodulin, THBD (gene 7056); assay: BSK_CASM3C_Thrombomodulin: BioMAP Diversity Plus: CASM3C Assay for Thrombomodulin Biomarker Activity (AID 2283051); conditions: primary human coronary artery smooth muscle cells; actives raise or lower the signal;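 note: thrombomodulin protein level measured by ELISA 24 h after dosing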
[2] = read-out: Tissue Factor, F3 (gene 2152); assay: BSK_CASM3C_TissueFactor: BioMAP Diversity Plus: CASM3C Assay for Tissue Factor Biomarker Activity (AID 2283052); conditions: primary human coronary artery smooth muscle cells; actives raise or lower the signal;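 note: cell surface tissue factor protein level read by ELISA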
[3] = read-out: Interferon-gamma inducible Protein 10 (IP10), CXCL10 (gene 3627); assay: BSK_hDFCGF_IP10: BioMAP Diversity Plus: hDFCGF Assay for Interferon-gamma inducible Protein 10 (IP10) Biomarker Activity (AID 2283053); conditions: primary human foreskin fibroblasts; actives raise or lower the signal
Procedure, shortened: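 Primary human foreskin fibroblasts exposed to chemicals for 24 h. IP-10 measured by ELISA; changes fitted bidirectionally against DMSO baseline.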

[4] = read-out: Urokinase-type plasminogen activator receptor (uPAR), PLAUR (gene 5329); assay: BSK_CASM3C_uPAR: BioMAP Diversity Plus: CASM3C Assay for Urokinase-type plasminogen activator receptor (uPAR) Biomarker Activity (AID 2283054); conditions: primary human coronary artery smooth muscle cells; actives raise or lower the signal;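 note: cell-surface uPAR protein level quantified by ELISA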
[5] = read-out: Vascular cell adhesion molecule 1 (VCAM1), VCAM1 (gene 7412); assay: BSK_CASM3C_VCAM1: BioMAP Diversity Plus: CASM3C Assay for Vascular cell adhesion molecule 1 (VCAM1) Biomarker Activity (AID 2283055); conditions: primary human coronary artery smooth muscle cells; actives raise or lower the signal;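 note: VCAM-1 protein level quantified by ELISA on the cells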
[6] = read-out: Collagen III, COL3A1 (gene 1281); assay: BSK_hDFCGF_CollagenIII: BioMAP Diversity Plus: hDFCGF Assay for Collagen III Biomarker Activity (AID 2283056); conditions: primary human foreskin fibroblasts; actives raise or lower the signal
Procedure, shortened: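 hDFCGF primary human dermal fibroblasts; 24 h chemical exposure; collagen III by ELISA; bidirectional curve fit vs DMSO baseline (gain or loss of signal).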

[7] = read-out: Epidermal growth factor receptor (EGFR), EGFR (gene 1956); assay: BSK_hDFCGF_EGFR: BioMAP Diversity Plus: hDFCGF Assay for Epidermal growth factor receptor (EGFR) Biomarker Activity (AID 2283057); conditions: primary human foreskin fibroblasts; actives raise or lower the signal
Procedure, shortened: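 Primary human foreskin fibroblasts (hDFCGF system), sampled 24 h after dosing; EGFR quantified by ELISA. Bidirectional fit relative to DMSO baseline; SRB total-protein staining in parallel cultures for cytotoxicity.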

[8] = read-out: Interleukin-8 (IL8), CXCL8 (gene 3576); assay: BSK_hDFCGF_IL8: BioMAP Diversity Plus: hDFCGF Assay for Interleukin-8 (IL8) Biomarker Activity (AID 2283058); conditions: primary human foreskin fibroblasts; actives raise or lower the signal
Procedure, shortened: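 ELISA read-out of IL-8 from primary human foreskin fibroblast cultures taken 24 h after dosing; values are bidirectional fits relative to DMSO vehicle.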

[9] = BSK_hDFCGF_Proliferation: Cell Proliferation Assessment in the BioMAP Diversity Plus: hDFCGF Assay (AID 2283059); conditions: primary human foreskin fibroblasts;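 note: curves fitted for both rise and fall of signal versus DMSO baseline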
Procedure, shortened: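 Primary human foreskin fibroblasts, sub-confluent; […]; 10% TCA fix, 0.1% SRB stain, A560 total protein. Gain/loss fitted bidirectionally vs DMSO control.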

[10] = read-out: Macrophage colony-stimulating factor (MCSF), CSF1 (gene 1435); assay: BSK_hDFCGF_MCSF: BioMAP Diversity Plus: hDFCGF Assay for Macrophage colony-stimulating factor (MCSF) Biomarker Activity (AID 2283060); conditions: primary human foreskin fibroblasts; actives raise or lower the signal
Procedure, shortened: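 ELISA read-out of M-CSF in human dermal foreskin fibroblast cultures, 24 h after chemical dosing; gain or loss of signal fitted bidirectionally relative to DMSO baseline.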

Measured: AC50

c1ccc(N=Nc2ccccc2)cc1
inactive: all assays above

CCNS(=O)(=O)C(F)(F)C(F)(F)C(F)(F)C(F)(F)C(F)(F)C(F)(F)C(F)(F)C(F)(F)F
active: [1] 24.6 µM | [3] 18 µM and 20.9 µM and 19.8 µM | [5] 9.52 µM and 11.7 µM and 5.95 µM | [6] 5.82 µM and 18.6 µM and 22 µM | [8] 55.1 µM and 46.4 µM | [9] 17.5 µM and 14.4 µM and 19.4 µM | [10] 17 µM and 22.2 µM and 28.5 µM
inactive: [1] | [2] | [4] | [8]

ClC1=C(Cl)[C@]2(Cl)[C@H]3[C@H]([C@@H]4C=C[C@H]3C4)[C@@]1(Cl)C2(Cl)Cl
active: [3] 19.3 µM | [4] 32 µM | [5] 38.9 µM | [6] 13.7 µM | [8] 31.3 µM | [9] 5.71 µM | [10] 16.3 µM
inactive: [1] | [2] | [7]

O=C(Nc1ccccc1)c1ccccc1I
inactive: all assays above

CC(C)(C)OOC(C)(C)CCC(C)(C)OOC(C)(C)C
active: [9] 31.3 µM
inactive: all other assays above

COP(=S)(OC)SCN1C(=O)c2ccccc2C1=O
inactive: all assays above

CNC(=O)Oc1cccc2c1OC(C)(C)C2
inactive: all assays above

[O-][Cl+]O
inactive: all assays above

O=[N+]([O-])C(Br)(CO)CO
active: [1] 24.7 µM | [3] 28.5 µM | [5] 28.1 µM | [6] 36.7 µM | [7] 36.4 µM | [8] 37.2 µM | [9] 2.66 µM | [10] 26.6 µM
inactive: [2] | [4]

CC(C)(C)OOC(=O)c1ccccc1
active: [3] 33.2 µM | [6] 35.1 µM | [8] 34.3 µM | [9] 20 µM | [10] 34.1 µM
inactive: all other assays above

Clc1ccccc1Cl
inactive: all assays above

CN(C)c1ccc(C(=O)c2ccc(N(C)C)cc2)cc1
active: [9] 1.56 µM
inactive: all other assays above

N#CC(Br)(Br)C(N)=O
inactive: all assays above

Nc1ccc(N=Nc2ccccc2)cc1
active: [3] 29.3 µM | [4] 3.9 µM | [6] 20 µM | [9] 8 µM
inactive: all other assays above

O=[N+]([O-])c1ccc(Oc2ccc(Cl)cc2Cl)cc1
active: [3] 20 µM | [6] 12.1 µM | [9] 20 µM | [10] 13.1 µM
inactive: all other assays above

Nc1ccc(Cc2ccc(N)cc2)cc1
inactive: all assays above

OCCCl
inactive: all assays above

C[C@]12C=CC3=C4CCC(=O)C=C4CC[C@H]3[C@@H]1CC[C@@H]2O
inactive: all assays above

CCC(C)c1ccc(O)cc1 (configuration not stated)
inactive: all assays above

Cc1ccc([N+](=O)[O-])cc1
inactive: all assays above

CCN(CC)CCO
inactive: all assays above

CCCCCCCCOC(=O)c1ccc(C(=O)OCCCCCCCC)c(C(=O)OCCCCCCCC)c1
inactive: all assays above

CC(O)CCO (configuration not stated)
inactive: all assays above

COC(=O)Nc1nc2ccccc2[nH]1
active: [4] 9.38 µM | [9] 0.224 µM
inactive: all other assays above

N#CC(Br)Br
inactive: all assays above

COc1cc(C=O)cc2c1[C@H](COC(N)=O)[C@]1(OC(C)=O)ON2C[C@H]2[C@@H]1N2C(C)=O
active: [1] 0.224 µM | [2] 4.87 µM | [3] 1.19 µM | [4] 2.21 µM | [5] 4.5 µM | [6] 0.788 µM | [7] 0.0312 µM | [8] 2.73 µM | [9] 0.0312 µM | [10] 1.08 µM

Cc1ccc(N=C=O)cc1N=C=O
inactive: all assays above

Nc1cc(Cl)cc(C(=O)O)c1Cl
inactive: all assays above

ClC1=C(Cl)C2(Cl)C3C(Cl)C=CC3C1(Cl)C2(Cl)Cl (configuration not stated)
active: [2] 29.3 µM | [3] 8.86 µM | [4] 31.8 µM | [5] 30.2 µM | [6] 6.97 µM | [8] 11.4 µM | [9] 10.3 µM | [10] 9.47 µM
inactive: [1]

O=C1CCCO1
inactive: all assays above

Oc1ccc2ccc3cccc4ccc1c2c34
active: [1] 16.3 µM | [3] 10.3 µM | [4] 27 µM | [6] 14.6 µM | [9] 3.17 µM | [10] 10.4 µM
inactive: [2] | [5] | [8]

Cc1ccc(N)c(N)c1
inactive: [2] | [4] | [8] | [10]
active: [1] 13.7 µM | [3] 3.97 µM | [5] 8.46 µM | [6] 6.88 µM | [9] 14.7 µM

[As]#[In]
inactive: all assays above

Brc1ccc(Oc2ccccc2)cc1
inactive: all assays above

CC(C)COC(=O)c1ccccc1C(=O)OCC(C)C
active: [1] 20 µM | [3] 30.3 µM | [6] 23.9 µM | [10] 14.4 µM
not listed: [7]
inactive: all other assays above

O=P(OCCCl)(OCCCl)OCCCl
inactive: all assays above

CCCCCCCCCCCCCN1CC(C)OC(C)C1 (configuration not stated)
active: [9] 0.541 µM
inactive: all other assays above

CCCCC(CC)COC(=O)c1ccc(C(=O)OCC(CC)CCCC)c(C(=O)OCC(CC)CCCC)c1 (configuration not stated)
inactive: all assays above

CCC12COCN1COC2
inactive: all assays above

CCCCCCCCn1sccc1=O
inactive: [7]
active: [1] 35.8 µM | [2] 14.2 µM | [3] 0.626 µM | [4] 11.5 µM | [5] 9.3 µM | [6] 2.42 µM | [8] 1.62 µM | [9] 0.405 µM | [10] 1.07 µM
